Test results reported in PubChem BioAssay (NCATS).
Several values for one entry are separate records, joined by “and”; a condition that tells them apart may be missing. Equal entries are not always repeated. Records with an inconclusive call do not appear. Unmarked numbers belong to inactive results. Calls follow the shape of the dose curve; as a rule, active = well fitted inhibition curve with a large enough effect in the signal ratio, with a control signal flat (not every such curve was filed as active); inconclusive = small, poorly fitted or top-dose-only effect, or effect the other way, or a change in a side signal; inactive = flat fitted curve, though single readings scatter; the % refers to the signal ratio.

molecular target: Thyroid hormone receptor beta (Homo sapiens) (UniProt P10828); assay: qHTS assay for small molecule antagonists of thyroid hormone receptor beta signaling (AID 588547); settings: TR-UAS-bla HEK293, beta-lactamase ratio, antagonist mode, 18 h;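 also: cells stimulated with 0.4 nM T3 agonist during compound exposure; series mostly up to about 77 µM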
Sequence (P10828 whole entry, looked up): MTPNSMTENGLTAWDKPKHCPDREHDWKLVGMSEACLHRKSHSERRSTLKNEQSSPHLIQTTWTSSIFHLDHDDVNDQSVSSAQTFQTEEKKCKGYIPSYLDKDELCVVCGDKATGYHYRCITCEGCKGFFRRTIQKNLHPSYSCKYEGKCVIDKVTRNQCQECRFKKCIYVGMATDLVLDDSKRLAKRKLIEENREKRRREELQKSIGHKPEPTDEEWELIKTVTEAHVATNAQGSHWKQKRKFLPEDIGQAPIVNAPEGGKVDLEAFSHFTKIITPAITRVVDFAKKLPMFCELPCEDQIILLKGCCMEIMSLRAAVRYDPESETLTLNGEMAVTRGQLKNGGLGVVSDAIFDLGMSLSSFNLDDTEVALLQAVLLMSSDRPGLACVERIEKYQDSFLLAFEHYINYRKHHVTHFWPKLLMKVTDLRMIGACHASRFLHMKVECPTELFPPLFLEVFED
Source text: NIH Chemical Genomics Center [NCGC] U.S. Environmental Protection Agency [EPA] National Institutes of Environmental Health Sciences [NIEHS] National Toxicology Program [NTP] NCGC Assay Overview Thyroid hormone receptor (TR) belongs to nuclear hormone receptor superfamily. There are two subtypes for TR: TR-alpha and TR-beta. TR-beta plays a major role in regulating plasma cholesterol levels and it mediates the biological activities of thyroid hormone. Screening environmental chemicals on TR-beta signaling will provide important information for the mechanism of compound action.
NCGC Assay Protocol Summary Using a beta-lactamase reporter-gene under control of the TR response element, a cell-based assay [GeneBLAzer TR-UAS-bla-GripTite assay developed by Invitrogen] was used to measure TR-beta signaling in antagonist mode. TR-UAS-bla-GripTite HEK 293 cells were used with assay medium containing 2% charcoal/dextran FBS, 0.1 mM NEAA and 1 mM sodium pyruvate. The assay was performed in clear bottom black Greiner 1536-well plates. Library compounds were measured for their ability to inhibit the reporter gene activity. Compounds were screened in a titration series in 1536-well format. The fluorescence intensity (405 nm excitation, 460/530 nm emission) was measured using an EnVision plate reader. […] Concentration-response titration points for each compound were fitted to the Hill equation yielding concentrations of half-maximal inhibition (IC50) and maximal response (efficacy) values. qHTS protocol for TR-beta beta-lactamase assay in antagonist mode [Step] [Parameter] [Value] [Description] 1. Reagent; 5 uL; 2500 cells/well 2. Incubation; 37 C for 4 hrs 3. Compounds; 23 nL; 0.59 nM to 92 uM 4. Controls (DMSO); 23 nL 5. Agonist (Stimulator); 1uL; T3 at 0.4nM (final) concentrations 6. Incubation; 37 C for 18 hrs 7. Detection reagent; 1 uL of CCF4-dye 8. Incubation; RT for 2 hrs 9. Detection; Fluorescence; Envision plate reader
% is scaled to controls: 0 for no effect and ±100 for the full control effect.

Compound	activity change % (negative = inhibition)
C[C@]12CCC(=O)C=C1CC[C@@H]1[C@@H]2CC[C@]2(C)C(=O)CC[C@@H]12	12.5%
COC(=O)C(c1ccccc1)C1CCCCN1 (configuration not stated)	13%
COP(=S)(OC)Oc1cc(Cl)c(Cl)cc1Cl	19.2%
CCC(C)(C)c1ccc(O)cc1	9.09%
C[C@]1(O)CC[C@H]2[C@@H]3CCC4=CC(=O)CC[C@]4(C)[C@@]3(F)[C@@H](O)C[C@@]21C	5.6%
O=C(O)CCCc1ccc(N(CCCl)CCCl)cc1	16.9% and 14.1%
Nc1ccccc1C(=O)O	18%
NCCc1ccc(O)cc1	-4.83%
Nc1nc(N)nc(NC2CC2)n1	-23%
[N-]=[N+]=CC(=O)OC[C@H](N)C(=O)O	10.8%
Nc1ccccc1	-1.42%
O=P1(N(CCCl)CCCl)NCCCO1 (configuration not stated)	-0.786%
O=C1c2ccccc2C(=O)C1C(=O)C(c1ccccc1)c1ccccc1	3.48%
CC(C)c1cccc(C(C)C)c1O	-3.45%
Nc1ccc([As](=O)(O)O)cc1	0.893%
Clc1ccc(C(c2ccc(Cl)cc2)C(Cl)(Cl)Cl)cc1	-20.1% and -18.4%
O=C1c2ccccc2C(=O)c2ccccc21	-1.19%
CCCC(C)(COC(N)=O)COC(N)=O	14.4%
COP(=S)(OC)SCN1C(=O)c2ccccc2C1=O	-12.6%
Oc1ccc(Cl)cc1	-0.268%
CCOC(=O)CC(SP(=S)(OC)OC)C(=O)OCC (configuration not stated)	-33.5%
COP(=S)(OC)Oc1ccc(SC)c(C)c1	-0.0791%
